Assay outcomes deposited in PubChem by several laboratories.
Only some compounds are listed: those with a hit (about 21% of all), similar ones and a draw of the others.
MRP-1 activ = MRP-1 activation; H69AR cells + doxorubicin, viability rescue, CellTiter-Glo; 0.61% of 140,000 active; AID 799; viability increase, % at 10 µM;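 active = viability gain under doxorubicin at or above a set limit, the compound median plus 3 SD, cut at about 4.7% in these data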;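 note: MRP-1 overexpressing cells given doxorubicin 25 µM after compound pretreatment; 18-22 h compound pretreatment then 72 h with doxorubicin before readout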
CYP2C9 activ = CYP2C9 (human) activation. activation factor at 5 µM. recombinant CYP2C9, luciferin-H conversion, luminescence; hits give high values; factor 1 = untreated enzyme, 0 = blocked. AID 1024. 1.4% of 96,000 active;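 active = activation factor of 2 or more for CYP2C9 at a 5 µM dose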
Target sequence (P11712 whole entry, looked up): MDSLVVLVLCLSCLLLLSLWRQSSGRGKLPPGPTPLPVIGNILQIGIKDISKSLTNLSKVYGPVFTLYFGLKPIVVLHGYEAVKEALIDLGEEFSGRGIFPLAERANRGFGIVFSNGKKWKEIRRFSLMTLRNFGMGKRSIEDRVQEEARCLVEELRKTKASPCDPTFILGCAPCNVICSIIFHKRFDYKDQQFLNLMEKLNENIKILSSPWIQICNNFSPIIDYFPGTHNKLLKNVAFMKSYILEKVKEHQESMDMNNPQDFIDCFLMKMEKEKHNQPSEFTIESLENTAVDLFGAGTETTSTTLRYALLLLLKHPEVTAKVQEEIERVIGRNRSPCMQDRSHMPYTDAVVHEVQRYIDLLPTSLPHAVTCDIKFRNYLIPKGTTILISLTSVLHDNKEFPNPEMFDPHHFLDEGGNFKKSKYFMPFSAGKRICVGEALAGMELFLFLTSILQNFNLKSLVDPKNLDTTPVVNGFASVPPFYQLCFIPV
CYP2C19 activ = cytochrome P450 2C19 (human) activation; 96,000 tested, under 10 active; P33261; activation factor at 5 µM; recombinant CYP2C19, luciferin-H EGE luminescence; hits give high values; 0 = fully inhibited enzyme, 1 = untreated enzyme;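 active = activation factor of at least 2 at 5 µM in the primary screen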
CYP2C19 inhib = blocks human cytochrome P450 2C19 | P33261 | CYP2C19 Supersomes, luciferin-H EGE luminescence, 30 min | inhibition, % at 5 µM | 21% of 96,000 active;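 active = CYP2C19 inhibition above a set limit at 5 µM in the primary screen, cut at about 50% in these data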
MRP resist rev = reverses drug resistance mediated by MRP; H69AR cells + 2 uM doxorubicin, CellTiter-Glo, 72 h; differential viability (reversal), % at 10 µM; 0.04% of 85,000 active;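 active = viability drop by adding the cancer drug above about 55%, with treated viability meeting a 40% cutoff, limit read from the data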;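 note: larger differential means the compound sensitizes cells more to doxorubicin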
CYP2C9 inhib = human CYP2C9 inhibition; P11712; CYP2C9 Supersomes, luciferin-H conversion, luminescence; 20% of 96,000 active; inhibition, % at 5 µM;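 active = blocking of liver enzyme CYP2C9 beyond about 50% at 5 µM, limit read from the data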
Hits are given with their value; – = inactive; · = no result shown.

SMILES	MRP-1 activ	CYP2C9 activ	CYP2C19 activ	CYP2C19 inhib	MRP resist rev	CYP2C9 inhib
Cc1nc2ccc(S(=O)(=O)NC(C(=O)NC3CCCC3)C(C)C)cc2s1 (stereo unspecified)	–	–	–	–	–	–
O=C(CSc1nnc2ccccn12)Nc1nsc(-c2ccccc2)n1	–	·	·	·	·	·
CN(c1cccc(NC(=O)CN(c2cccc(Cl)c2)S(=O)(=O)c2ccc(Cl)cc2)c1)S(C)(=O)=O	–	·	·	·	·	·
O=C(CSc1nnc(-c2ccc(O)cc2)n1Cc1ccco1)c1cccs1	–	–	–	65	–	78
C=CCN1CC2CC3(COc4cc(C)cc(C)c4)C=CC2(O3)C1=O (stereo unspecified)	–	–	–	65	–	–
COc1ccc(C(C(=O)NC2CCCCC2)N(C(=O)CCCC(=O)Nc2ccccn2)c2ccc3c(c2)OCCO3)cc1 (stereo unspecified)	–	–	–	–	·	–
CCOC(=O)c1cccc(NC(=O)C2(S(=O)(=O)c3ccc(Cl)cc3)CC2)c1	–	·	·	·	·	·
O=C1c2ccccc2C(=O)N1CC(O)COCc1ccccc1 (stereo unspecified)	–	–	–	81	–	–
Cc1cc(NC(=O)CSc2nc3c(c(=O)n2CCc2ccccc2)SC(C)C3)no1 (stereo unspecified)	–	–	–	–	–	–
COC(=O)CCC(=O)Nc1ccc(S(=O)(=O)N2CCCCCC2)cc1	–	–	–	–	·	–
CS(=O)(=O)N(CC(=O)N/N=C/c1ccc(OCC(=O)N2CCOCC2)cc1)c1ccccc1Cl	–	·	·	·	·	·
CCOC(=O)Cc1nnc(Nc2ccc(C)cc2C)c2ccccc12	–	·	·	·	·	·
COc1ccccc1C1=NOC(COC(=O)c2ccc3ccccc3n2)C1 (stereo unspecified)	–	2.2	–	–	·	–
COc1ccc(-n2nnnc2SCC(=O)N2CCCC2)cc1OC	–	–	–	–	–	–
O=C(NCCC1=CCCCC1)C1CCCN(c2nc3ccccc3o2)C1 (stereo unspecified)	–	–	–	–	–	51
O=C(Nc1ccccc1F)c1ccc(COc2ccc(Cl)cc2Cl)o1	–	·	·	·	–	·
CC(=O)N(C)c1ccc(OCC(O)CN(Cc2ccco2)S(=O)(=O)c2ccc(C)cc2)cc1 (stereo unspecified)	–	–	–	–	–	80
Cn1c(C(=O)NCc2cccs2)cc2oc3ccccc3c21	–	–	–	51	·	79
Cc1ccccc1-c1nc(CS(=O)(=O)CC(=O)NCc2ccccc2)c(C)o1	–	–	–	–	–	–
Cc1nnc(SCCn2c(N3CCN(Cc4ccccc4)CC3)nc3c2c(=O)[nH]c(=O)n3C)s1	–	–	–	71	–	59
C(=N\n1cnnc1)/c1cn(-c2cccs2)nc1-c1ccccc1	–	–	–	81.2	–	70.5
CCOC(=O)C(NC(=O)c1ccccc1)(N1CCOCC1)C(F)(F)F (stereo unspecified)	–	–	–	–	–	–
COc1cccc(-c2ccc(C#N)c(OC(=O)c3c(Cl)cccc3Cl)n2)c1	–	–	–	–	–	51
C=CCn1c2ccccc2c2nnc(SCC(=O)Nc3cc(C)on3)nc21	–	–	–	–	–	55
c1cncc(-c2noc(C34CC5CC(CC(C5)C3)C4)n2)c1	–	–	–	83	–	–
SMILES	MRP-1 activ	CYP2C9 activ	CYP2C19 activ	CYP2C19 inhib	MRP resist rev	CYP2C9 inhib
Cc1ccc(OCC(=O)N2CCN(C(=O)CCC3CCCC3)CC2)cc1	–	–	–	56	–	56
COc1cccc(N2CCN(CC(=O)c3c[nH]c4ccc(OC)cc34)CC2C)c1 (stereo unspecified)	–	–	–	–	–	50
CCOC(=O)C1CCCN(C(=O)COC(=O)C2=COCCO2)C1 (stereo unspecified)	–	–	–	–	–	–
CC1CN(Cc2nc3c(c(=O)[nH]c(=O)n3C)n2CCCc2ccccc2)CC(C)O1 (stereo unspecified)	–	·	·	·	–	·
CC(c1ccccc1F)n1cc(C(=O)NCc2ccncc2)nn1 (stereo unspecified)	–	–	–	53.6	–	69.1
Cc1ccc(N2CN=c3s/c(=C\c4ccccn4)c(=O)n3C2)cc1	–	–	–	–	–	–
Cc1cccc(C)c1-n1c(C)cc(/C=N/NC(N)=S)c1C	–	–	–	90.9	·	93.4
Cc1cc(C)cc(OCC(=O)NC2=NCCS2)c1	–	2.3	–	–	–	–
O=c1c2[nH]c3ccc(F)cc3c2ncn1CCCn1ccnc1	–	–	–	63.7	–	79.7
CCCC(=O)Nc1ccc(NC(=O)c2ccco2)c(OC)c1	–	–	–	–	·	71
CN(c1cccc(NC(=O)Nc2cccc(Cl)c2)c1)S(C)(=O)=O	–	–	–	61.6	–	72.5
COc1ccc(C2C(C#N)=C(N)N3C(=C2C#N)Sc2ccccc23)cc1 (stereo unspecified)	–	–	–	–	–	–
O=C(CC1CCCC1)Nc1nnc(C2CC2)s1	–	–	–	52	–	–
Cc1ccc2[nH]c(=O)c(CN(Cc3ccco3)S(=O)(=O)c3c(C)ccc4nsnc34)cc2c1	–	–	–	–	–	–
C(=N\Nc1nc(-c2ccccc2)cs1)/c1cccnc1	–	–	–	93	·	89
CCOC(=O)c1c(C2CC2)csc1NC(=O)COC(=O)c1cnc(Cl)c(Cl)c1	–	·	·	·	·	·
CCc1nnc(NC(=O)[C@@H]2CCCN2S(=O)(=O)c2ccc3c(c2)OCCO3)s1	–	–	–	–	–	–
COc1ccc(-c2nc3n(n2)C(c2ccccc2Cl)C(C(N)=O)=C(C)N3)cc1 (stereo unspecified)	–	–	–	52.6	–	–
Cc1ccc(OCc2nnc(SCC(=O)c3ccccc3)n2Cc2ccco2)cc1	–	–	–	97	·	95
O=C1NC(c2ccc3c(c2)OCO3)Nc2ccccc21 (stereo unspecified)	–	–	–	62	–	–
COc1ccc(CCn2c(C)cc(C(=O)CSc3nnnn3-c3ccccc3)c2C)cc1	–	2.4	–	–	–	–
C=CCn1c(SCC#N)nc2c(c1=O)C(C)(C)Cc1ccccc1-2	–	–	–	–	–	–
CCC(Oc1ccccc1)C(=O)Nc1ccc(S(=O)(=O)NCC2CCCO2)cc1 (stereo unspecified)	–	–	–	–	–	91
CCOC(=O)C(O)(CCC(O)(C(=O)OCC)C(=O)OCC)C(=O)OCC	–	–	–	–	–	–
O=C(Nc1cc(Cl)ccc1Oc1ccccc1)c1ccccc1F	–	·	·	·	·	·
NCCc1nnc(SCc2ccc(F)cc2)o1	–	–	–	90.2	–	74.8
O=C(NCc1ccco1)c1cc2nc(C3CC3)cc(C(F)(F)F)n2n1	–	–	–	–	–	–
O=C(CSc1nnc(-c2ccco2)n1-c1ccccc1)N1CCc2ccccc21	·	·	·	·	–	·
